# Measurements: PubChem BioAssay AID602182 (The Scripps Research Institute Molecular Screening Center, 2012)
# The list shows a part of the results. Values without a mark were called inactive. No rule for the calls is given here.
# Experiment: quenching of GFP signal – biochemical, fluorescence, artefact control for Rin1-Abl interaction inhibitor project, dose response (AID 602182);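 also: ABL1-eGFP fusion protein alone without its RIN1 binding partner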
# Conditions: GFP fluorescence interference/quenching counterscreen
row,Structure (SMILES),IC50
1,CN(C(=O)c1ccc(NC(=O)Cc2cccc(NC(=O)C3CCN(C(=O)c4ccccc4)CC3)c2)cc1)C1CC1,> 67.6 µM
2,CN(Cc1c(F)cccc1Cl)C(=O)CNC(=O)c1ccc2c(c1)OCO2,> 67.6 µM
3,CCOC(=O)N1CCN(C(=O)C2CCN(c3ncnc4c3sc3cccc(F)c34)CC2)CC1,> 67.6 µM
4,Nc1cc(=O)c2[nH]cnc2[nH]1,> 67.7 µM
5,C[C@@H]1CN([C@H](C)CO)S(=O)(=O)c2ccc(C#C[C@@H](C)O)cc2O[C@@H]1CN(C)Cc1ccc(-c2ccccc2)cc1,> 67.5 µM
6,CC(OC(=O)c1ccccc1NCCO)C(=O)Nc1ccnn1C(C)C (stereo not drawn),> 67.5 µM
7,C=CCn1c2ccccc2c2nnc(SCc3[nH]c(=O)[nH]c3C(=O)CCCCC(=O)OCC)nc21,> 67.5 µM
8,Cc1ccccc1CN1C[C@@H]2C[C@@H](c3ccc4nsnc4c3)N3CCC[C@@]23C1=O,> 67.5 µM
